Molecules are shown by their SMILES. Values without a mark were called inactive. Entries that show only a call come without a potency. Active and inactive are the calls of the source. Calls come from the whole dose curve; as a rule, active = well fitted inhibition curve with a large enough effect; inconclusive = small, poorly fitted or top-dose-only effect; inactive = flat fitted curve, though single readings scatter.

The target in the test is Luciferin 4-monooxygenase (Photinus pyralis) (UniProt P08659). The test can be described thus: Primary firefly luciferase (FLuc) qHTS assay for identification of artifact compounds. (AID 1845220). Note: nearly all actives have a fitted effect of over 60% in size. To be noted: purified firefly luciferase, luminescence, 5 min; series mostly up to 54.1 µM. The source says:
PI: Alexander Tropsha Ph.D.
UNC Eshelman School of Pharmacy
University of North Carolina, Chapel Hill, North Carolina
Hits from high-throughput screening (HTS) of chemical libraries are often false positives due to their interference with the assay detection technology. In response to this problem, we generated the largest publicly available library of chemical liabilities and developed a free webtool to predict HTS artifacts, both of which are described herein. More specifically, we generated, curated, and integrated HTS datasets for thiol reactivity, redox activity, and luciferase (firefly and nano) activity. Using these curated datasets, we developed and validated several Quantitative Structure-Interference Relationship (QSIR) models to predict nuisance behavior. […] These models were employed for virtual profiling of the National Center for Advancing Translational Science's (NCATS) in-house library, and 256 compounds for each assay were selected for the experimental validation of nuisance behavior. The BA for these external predictions ranged from 58 to 78% for compounds within the applicability domains of the models. […] The models developed in this study, along with aggregation models previously developed by our group (SCAM Detective) were implemented in "Liability Predictor," an online tool which may be used as part of chemical library design or for triaging HTS hits. Both the models and the curated datasets are publicly available at https://liability.mml.unc.edu/.
SEQUENCE No. (e.g., 1, 2, 3, etc.); […] (e.g., Cells, Incubation, Reagent, etc.); VALUE; DESCRIPTION.
1; Reagent; 3 uL; Luciferase substrate mixture.
2; Compounds and control; 16 nL; Kalypsis pin tool (Wako USA) equipped with a 1536-well pin head.
4; Reagent; 1 uL; Luciferase enzyme.
6; Detection; Luminescence, ViewLux microplate reader.
NOTES (numbers refer to Sequence numbers above)
1. 3 uL of luciferase substrate mixture containing D-luciferin and ATP (final concentrations of 10 uM and 10 uM, respectively) in assay buffer (10 mM Mg-acetate, 0.01% Tween-20, 0.05% bovine serum albumin, 50 mM Tris acetate, pH 7.6) was dispensed into all wells of a 1536-well assay plate (solid-bottom white plate; Greiner Bio One, Monroe, NC).
2. A Wako Pin-tool (Wako Automation, Richmond, VA) was used to transfer 16 nL of compounds (consisting of 7-plates in qHTS format, final concentration range 18.3 nM to 114 uM) or control PTC124 (final concentration range 1.22 nM to 40 uM).
3. 15 min. incubation at room temperature protected from light.
4. 1 uL of luciferase enzyme (final concentration 10 nM, Photinus pyralis luciferase) or buffer was dispensed for a final assay volume of 4 uL.
5. Plates were centrifuged (121xg, 15 seconds) and incubated for 5 minutes.
6. Samples were read for luminescence on a ViewLux CCD imager (PerkinElmer). Data were normalized to no-enzyme (0% activity) and no-inhibitor (DMSO; 100%) controls and the resulting percent inhibition data were fitted to a 4-parameter Hill equation using NCATS in-house software.
On the technique in general: qHTS replaces the single test concentration by a dilution series.
As for `O=C(O)Cc1cn([C@@H]2O[C@H](CO)[C@@H](O)[C@H](O)[C@H]2O[C@@H]2O[C@H](CO)[C@@H](O)[C@H](O)[C@H]2O)c2ccccc12`, the Potency entry was “inactive”.

As to `Cc1cc(C(=O)N2Cc3cnn(C)c3Nc3ccccc32)ccc1CNC(=O)N1CCN(Cc2cc(O)cc(O)c2)CC1`, the Potency entry was “inactive”.

For `CC1=CC(=O)CC(C)(C)[C@@]1(O)/C=C/C(C)O[C@@H]1O[C@H](CO)[C@@H](O)[C@H](O)[C@H]1O` (stereo not given in full), the Potency result was “inactive”.

Consider `CC(CCc1ccc(O)cc1)O[C@@H]1O[C@H](CO[C@@H]2OC(CO)[C@H](O)[C@H]2O)[C@@H](O)[C@H](O)[C@H]1O` (stereo not given in full), for which the Potency entry was “inactive”.

As to `O=C(O)[C@H]1Cc2ccccc2CN1`, the outcome is “inactive [at 6.45 µM]”.

For the compound `C=C(CCO)C(=O)OCC1OCC(OC(=O)C(=C)CCO[C@@H]2O[C@H](CO)[C@@H](O)[C@H](O)[C@H]2O)C(O)C1O` (stereo not given in full), the Potency result is “inactive”.

For `COc1cc(/C=C/C(=O)O[C@H]2[C@@H]3C=CO[C@@H](O[C@@H]4O[C@H](CO)[C@@H](O)[C@H](O)[C@H]4O)[C@@H]3[C@@]3(CO)O[C@@H]23)ccc1O`, the Potency entry was “inactive”.

Turning to `CC1OC(OC2C(OC3C(O[C@H]4CC[C@@]5(C)C(CC[C@]6(C)C5CC=C5C7CC(C)(C)CC(O)[C@]7(C)CC[C@]56C)C4(C)C)OC(C(=O)O)C(O)C3O)OCC(O)C2O)C(O)C(O)C1O` (stereo not given in full), the activity change, negative = inhibition was 4.47% [at 11.6 µM].

On to `O=C(/C=C/c1ccc(O)cc1)OC[C@@]1(O)C=C[C@@H]2C(C(=O)O)=CO[C@@H](O[C@@H]3O[C@H](CO)[C@@H](O)[C@H](O)[C@H]3O)[C@@H]21`, for which the Potency result is “inactive”.

For the compound `O=C(O)/C=C/c1ccc2occc2c1O[C@@H]1O[C@H](CO)[C@@H](O)[C@H](O)[C@H]1O`, the Potency result is “inactive”.

As for `CC1=C2C(=O)C=C(CO[C@@H]3O[C@H](CO)[C@@H](O)[C@H](O)[C@H]3O)[C@@H]2[C@H]2OC(=O)[C@H](C)[C@@H]2[C@@H](O)C1`, the Potency entry was “inactive”.

As to `CC(C)C(O)(CO)CCO[C@@H]1O[C@H](CO[C@H]2OC[C@](O)(CO)[C@H]2O)[C@@H](O)[C@H](O)[C@H]1O` (stereo not given in full), the Potency entry is “inactive”.

In the case of `C=CC(C)(CC/C=C(\C)C(=O)OC[C@H]1O[C@@H](OC(C)(C=C)CC/C=C(\C)C(=O)O[C@H]2[C@H](O)[C@@H](O)[C@H](OC(C)(C=C)CC/C=C(\C)C(=O)O)O[C@@H]2CO)[C@H](O)[C@@H](O)[C@@H]1O)O[C@@H]1O[C@H](CO)[C@@H](O)[C@H](O)[C@H]1O` (stereo not given in full), the outcome was “inactive [at 11.6 µM]”.

In the case of `C[C@@H]1O[C@@H](OC2C(O[C@H]3[C@H](O[C@H]4CC[C@@]5(C)C(CC[C@]6(C)C5CC=C5C7CC(C)(C)CC(O)[C@]7(C)CC[C@]56C)C4(C)C)O[C@H](C(=O)O)[C@@H](O)[C@@H]3O)OC(CO)C(O)C2O)[C@H](O)[C@H](O)[C@H]1O` (stereo not given in full), the activity change, negative = inhibition was 2.46% [at 11.6 µM].

Regarding `O=C(O)CC1CCC(c2ccc(NC(=O)c3nnc(Nc4ccc(F)c(F)c4)o3)cc2)CC1` (stereo not given), the Potency result was “inactive”.

Turning to `CC(C)=CCC[C@@](C)(O)[C@H]1CC[C@]2(C)[C@@H]1[C@H](O)CC1[C@@]3(C)CC[C@H](O[C@@H]4O[C@H](CO)[C@@H](O)[C@H](O)[C@H]4O[C@@H]4O[C@H](CO)[C@@H](O)[C@H](O)[C@H]4O)C(C)(C)[C@@H]3CC[C@]12C` (stereo not given in full), the Potency result is “inactive”.

With `Cc1c(C)c(NCC(=O)N(C)C2CCN(Cc3ccc(C(N)=O)cc3)CC2)c(C)c(C)c1N`, the Potency entry was “inactive”.

As for `COc1cc(C)c(C(=O)O[C@@H]2[C@H](O)[C@@H](CO)O[C@H]2n2ccc(=O)[nH]c2=O)c(OC)c1`, the Potency result was “inactive”.

Consider `OC[C@H]1O[C@@H](OCCc2ccccc2)[C@H](O)[C@@H](O)[C@@H]1O`, for which the Potency result is “inactive”.

With `C/C(=C\CCC(C)(C)O)CCO[C@@H]1O[C@H](CO[C@@H]2O[C@@H](C)[C@H](O)[C@@H](O)[C@H]2O)[C@@H](O)[C@H](O)[C@H]1O`, the Potency result was “inactive”.

On to `O=C1NC(=O)/C(=C/c2cccc(C(F)(F)F)c2)S1`, for which the Potency entry is “inactive”.

For `COc1cccc(C(=O)NCCNc2nc3cc(C)cc(C)c3cc2C#N)c1`, the Potency result is “inactive”.

`C=C1C(OC(C)=O)[C@@]23CCC4[C@](C)(C(=O)O)CCC[C@@]4(C)[C@]2(O)CC[C@H]1C3` (stereo not given in full): the Potency entry is “inactive”.

For `COC(=O)c1c(CC=C(C)C)c(OC2OC(CO)C(O)C(O)C2O)c2ccccc2c1OC1OC(CO)C(O)C(O)C1O` (stereo not given), the Potency entry is “inactive”.

For the compound `C/C=C(/C)C(=O)O[C@H]1C[C@]2(C)O[C@@H]2[C@@H](OC(C)=O)[C@@]2(C)CC[C@@](O)(C(C)C)[C@H]12`, the Potency result is “inactive”.

Regarding `C[C@@H]1O[C@@H](O[C@@H]2\C=C/C=C\C=C/C=C\C[C@H](C)OC(=O)/C=C\[C@H]3O[C@@H]3C[C@H](O)C[C@]3(O)C[C@@H](O)[C@@H](C(=O)O)[C@H](C2)O3)[C@H](O)[C@H](N)[C@@H]1O`, the Potency entry was “inactive”.

As for `C/C=C(\C)C(=O)OC[C@H]1O[C@H](O[C@H]2O[C@H](CO)[C@@H](O)[C@H](O)[C@H]2O[C@@H]2O[C@H](CO)[C@@H](O)[C@H](O)[C@H]2O)[C@H](O[C@@H]2O[C@H](CO)[C@@H](O)[C@H](O)[C@H]2O)[C@@H](O)[C@@H]1O`, the Potency entry is “inactive”.

`COc1ccc([C@H]2OC[C@H]3[C@@H]2CO[C@@H]3c2ccc(O[C@@H]3O[C@H](CO)C(O)[C@H](O)[C@H]3O)c(OC)c2)cc1OC` (stereo not given in full): the Potency entry was “inactive”.

`CC(C)c1ccc2c(c1)C(O)CC1C(C)(C(=O)O)CCCC21C` (stereo not given): the Potency result was “inactive”.

`COc1cnc(-n2cnc(C)n2)c2[nH]cc(C(=O)C(=O)N3CCN(C(=O)c4ccccc4)CC3)c12`: the Potency result was “inactive”.

On to `COc1cc(/C=C/C(=O)OC[C@H]2O[C@@H](OC3OC=C(C(=O)O)C4C(O)CC(C)(O)C34)[C@H](O)[C@@H](O)[C@@H]2O)cc(OC)c1O` (stereo not given in full), for which the Potency entry is “inactive”.

Take `COc1cc(O)c2c(c1Cl)CC(C)OC2=O` (stereo not given): the Potency entry was “inactive”.

`CC(=O)O[C@@H]1[C@H](O[C@@H]2O[C@H](CO)[C@@H](O)[C@H](O)[C@H]2O)[C@@H](O[C@@H]2O[C@@H](C)[C@H](O)[C@@H](O[C@@H]3O[C@H](CO)[C@@H](O)[C@H](O)[C@H]3O)[C@H]2O)[C@H](OC(=O)[C@]23CCC(C)(C)C[C@H]2C2=CCC4[C@@]5(C)C[C@H](O)[C@H](O[C@@H]6O[C@H](C(=O)O)[C@@H](O)[C@H](O)[C@H]6O)[C@@](C)(C(=O)O)C5CC[C@@]4(C)[C@]2(C)CC3)O[C@@H]1C` (stereo not given in full): the outcome was “inactive [at 11.6 µM]”.

On to `CC(=O)O[C@@H]1C=C2[C@H](CC[C@@]3(C)[C@@]2(O)CC[C@H]2Cc4c([nH]c5ccccc45)[C@@]23C)O[C@@H]1C(C)(C)O`, for which the Potency result was “inactive”.

For the compound `Cc1oc2nc3c(c(NC(=O)CN4CCCC4=O)c2c1C)CCCC3`, the Potency entry was “inactive”.

For the compound `CC(C)[C@@](O)(c1ccc2cc(OC(F)F)c(OC(F)F)cc2c1)c1cn[nH]n1`, the Potency result was “inactive”.

Take `C/C=C/C=C/C=C/C(=O)N(C)C(C(=O)NC(C)C(=O)N1CCCC1C(N)=O)C(C)C` (stereo not given): the Potency result was “inactive”.

Take `O=C(COCC(=O)N1CCN(C(c2ccccc2)c2ccccc2)CC1)Nc1ccc(Cl)cc1C(=O)O`: the Potency entry is “inactive”.

`C=C(C)[C@H]1CC[C@]2(C(=O)O)CC[C@]3(C)C(CCC4[C@@]5(C)CCC(=O)C(C)(C)C5CC[C@]43C)C12` (stereo not given in full): the Potency entry is “inactive”.

For the compound `Cc1cc(-n2c(=O)[nH]c(=O)n(C)c2=O)ccc1Oc1ccc(SC(F)(F)F)cc1`, the Potency result was “inactive”.

(Values after PubChem BioAssay (NCATS).)
